Compound activity: PubChem, Buhrlage Lab, Dana-Farber Cancer Institute and Novartis Institutes for BioMedical Research (Cambridge, Mass)
Compounds with a hit are over-represented: about 4.6% of the library has one in this group of screens.
USP8 block = human USP8 deubiquitinase inhibition; P40818; purified USP8, Ub-rhodamine cleavage fluorescence, 30 min; AID 1645853; inhibition, % at 20 µM; hit rate 4.2% among 47,000
UCHL1 block = inhibitors of human UCHL1 deubiquitinase; P09936; purified UCHL1, Ub-rhodamine cleavage fluorescence; inhibition, % at 20 µM; hit rate 0.2% among 47,000
Target sequence (P09936 whole entry, looked up): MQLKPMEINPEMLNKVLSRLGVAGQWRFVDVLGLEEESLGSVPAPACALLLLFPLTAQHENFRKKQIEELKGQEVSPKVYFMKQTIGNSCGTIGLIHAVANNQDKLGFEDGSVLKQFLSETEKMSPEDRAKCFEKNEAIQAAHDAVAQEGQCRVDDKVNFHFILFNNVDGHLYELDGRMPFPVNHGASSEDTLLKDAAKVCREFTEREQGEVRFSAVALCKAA
USP7 block = blocks human USP7 ubiquitin-rhodamine cleavage. Q93009. purified USP7, Ub-rhodamine cleavage fluorescence. inhibition, % at 20 µM. hit rate 0.3% among 47,000. AID 1645854
USP10 inh = blocks human USP10 ubiquitin-rhodamine cleavage | inhibition, % at 20 µM | Q14694 | purified USP10, Ub-rhodamine fluorescence, 60 min | AID 1645856 | hit rate 1.1% among 47,000
Numbers stand for hits; i = inactive; nt = no result given. Cut-off read from the data, not from the text of the source: active = inhibition above about 30%; inactive = the rest.

SMILES	USP8 block	UCHL1 block	USP7 block	USP10 inh
CCc1ccccc1NC(=O)COc1ccccc1-c1nnc(-c2ccccc2)o1	i	i	i	i
Cc1ccc(S(=O)(=O)N(Cc2cc3ccc(C)cc3[nH]c2=O)CC2CCCO2)cc1 (configuration not stated)	i	i	i	i
CCC(=O)NNC(=O)c1c(O)c2ccccc2n(CC)c1=O	50.8	i	i	i
COC(=O)c1ccc(CNC(=O)c2ccc3c(c2)OCCO3)cc1	i	i	i	i
Cc1nn(-c2ccccc2)c2[nH]c(=O)c(CNCc3ccco3)cc12	i	i	i	i
O=C(Cc1cc(-c2ccc(Cl)cc2)on1)NCCc1ccccc1	53	i	i	i
O=C(Nc1cc(S(=O)(=O)Nc2ccc(Cl)cc2)ccc1O)c1cc2c(s1)CCC2	98.5	33.3	59.6	70.3
O=C(Cn1c(-c2nc(-c3cccc(F)c3)no2)cccc1=O)NCc1ccco1	87.3	i	i	38.0
CNC(=O)C1CN(c2nc(C)cc(C)n2)CCN(C2CCOCC2)C1 (configuration not stated)	i	i	i	i
N#Cc1ccc(OCC(=O)Nc2ccc(-c3cn4ccsc4n3)cc2)cc1	46	i	i	i
Cc1occc1C(=O)N1C[C@H](OCc2ccccn2)[C@H]2OCCC[C@H]21	i	i	i	i
COc1cccc(C(=O)Nc2ccc(SC(C)C(=O)Nc3ccc(C(N)=O)cc3)cc2)c1 (configuration not stated)	i	i	i	36.0
CCOc1ccc(-c2cc(-c3nc4c5c(C)c(C)oc5ncn4n3)[nH]n2)cc1	i	i	i	i
COc1ccc(OC(=O)CN(c2cccc(C(F)(F)F)c2)S(=O)(=O)c2ccccc2)cc1	i	i	i	i
COc1ccc(C(=O)N2c3ccccc3OCC2CC(=O)O)cc1 (configuration not stated)	i	i	i	i
CCOc1ccccc1N(C(=O)c1ccc2c(c1)OCCO2)C(C(=O)NC1CCCCC1)c1ccc(O)cc1 (configuration not stated)	i	i	i	i
Cc1nc(N2CCC(C(=O)O)CC2)c2oc3ccccc3c2n1	i	i	i	i
Cn1nccc1C(=O)N1CCC2(CC1)Nc1cccnc1-n1cccc12	i	i	i	i
Cc1cccc(S(=O)(=O)N2C[C@@H]3C[C@@H](c4nc(C)no4)O[C@@H]3C2)c1	i	i	i	i
Cc1ccc(NC(=O)Cn2c(-n3nc(C)cc3C)nc3c(c2=O)CCCC3)c(C)c1	i	i	i	i
Cc1c(-c2noc(-c3ccc[nH]3)n2)nnn1Cc1ccccc1	i	i	i	i
O=S1(=O)CCN(CC2CCCO2)c2c(Oc3ccccc3)nc(F)c(Cl)c21 (configuration not stated)	92	i	i	i
Cc1ccc(-c2ncc(NC(=O)COc3cccc(C)c3)cn2)cc1	30	i	i	i
COc1ccc(-c2nn(-c3ccccc3)cc2C(=O)Nc2ccc(N3CCOCC3)cc2)cc1	61	i	i	i
O=C(Cn1cnc(-c2noc(-c3ccc(F)cc3)n2)c1)NC1CCCCC1	52	i	i	i
SMILES	USP8 block	UCHL1 block	USP7 block	USP10 inh
N=C1/C(=C/c2cn(Cc3ccccc3)c3ccccc23)C(=O)N=C2SC(C(F)(F)F)=NN12	i	i	i	43.4
COc1ccc(CCNC(=O)c2c(-c3c(F)cccc3Cl)noc2C)cc1	i	i	i	i
COc1ccccc1/C=C/C(=O)NC(Cc1ccccc1)c1nc2ccccc2[nH]1 (configuration not stated)	92	i	i	i
O=C(COc1ccc2ccccc2c1)Nc1cccc2ccccc12	36	i	i	i
COc1cccc(N2CCN(c3ccc4nnc(CCC(=O)NCCN5CCCC5)n4n3)CC2)c1	i	i	i	i
c1ccc(-c2cc3n(c2)CCc2cc4c(cc2-3)OCO4)cc1	i	i	i	i
O=C(Cn1c(CSc2ccccc2)nc2ccccc21)Nc1ccccc1F	51	i	i	i
COc1cccc(NC(=O)c2c(O)c3ccccc3n(CC(C)C)c2=O)c1	85.4	i	i	i
COc1ccc(CN[C@H]2[C@H](O)[C@H](O)C[C@@H]2c2cncnc2)cn1	35	i	i	i
NS(=O)(=O)c1ccc(NC(=O)Cn2cnc3cc([N+](=O)[O-])ccc3c2=O)cc1	55	i	i	i
CC1(C)Oc2ccc(C#N)cc2[C@H](N2CCCC2=O)[C@H]1O	i	i	i	i
Cn1ccc2ccn(Cc3nc(-c4ccccn4)no3)c(=O)c21	i	i	i	i
O=c1[nH]c2c(cc1CNCc1cccnc1)c(-c1cccc(F)c1)nn2-c1ccccc1	68.4	i	i	i
Cn1c(=O)c2c(nc(N3CCN(C(=O)c4ccco4)CC3)n2CCSc2nnnn2-c2ccccc2)n(C)c1=O	i	i	i	i
CCCn1c(=O)n(CC(=O)c2ccccc2F)c2c(C(N)=O)nc(-c3ccco3)nc21	59	i	i	i
Cc1ccc(N2CC(c3nnc(NC(=O)CCc4ccccc4)s3)CC2=O)cc1 (configuration not stated)	56	i	i	i
Cc1cccc(C)c1NC(=O)C1(NC(=O)c2ccc(Br)cc2)CCCCC1	43.2	i	i	i
Cc1cccc(NC(=O)Nc2ccc(C)n(CC(=O)Nc3ccc(C)c(C)c3)c2=O)c1	74	i	i	42
